FXN GAA850 act: FXN promoter activators, primary screen, cell-based, luciferase luminescence, HEK293 lucGAA850; HEK293 lucGAA850 FXN promoter luciferase reporter, 24 h; percent of 10 µM SAHA response; activation, % at 6 µM; 360,000 tested, 0.56% active; AID 540364, 2011;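 active means activation above the average of all compounds screened plus 3 SD, cutoff fixed separately per campaign, cut at about 7.5% in these data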;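 further: 0% = DMSO wells and 100% = 10 µM SAHA wells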
EWS-Fli block: EWS/Fli-driven NR0B1 reporter inhibitors, primary screen, A673 cells, NR0B1 luciferase, luminescence, MLPCN library; AID 651661, 2012; viability-normalised; 350,000 tested, 0.67% active; inhibition, % at 12.6 µM;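 active means mean inhibition of at least 50% after viability correction, with every replicate also passing that limit; inconclusive means mean reaches 50% but only one of two replicates passes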;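 further: firefly luciferase signal divided by Alamar Blue viability fluorescence both relative to DMSO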
F508del corr: F508del CFTR correction, initial screen, CFBE line, single point. CFBE cells, YFP halide quenching; stimulated with forskolin plus potentiator P3; % fluorescence drop versus neutral controls. AID 720511, 2013. 350,000 tested, 0.36% active. activity (quench increase), % at 7.58 µM;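 active means mean added fluorescence quench of at least 8% versus neutral control, with both replicates also reaching 8%; inconclusive means only one of the mean or replicate conditions met; inactive means mean below 8% and not both replicates reaching 8%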;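 further: cells transiently co-express mutant CFTR-F508del with the halide-sensitive YFP; corrector assay measuring rescue of mutant channel to the surface after 24 h compound exposure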
PAX8 inh HTS: inhibitors of PAX8-driven TPO luciferase reporter, primary screen, RMG-I cells, single concentration; SteadyGlo, 24 h; inhibition, % at 12.6 µM; 360,000 tested, 1.2% active;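 active means mean replicate inhibition at least 60% with every replicate also reaching 60%; inconclusive means only one of the two criteria is met; inactive means mean below 60% and not all replicates reaching 60%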;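 further: luciferase light reporting Pax8 driven TPO promoter activity; plate controls were median of neutral control wells for no effect and mitoxantrone controls for full effect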
Env fusion inh: inhibitors of HIV-1 Env-driven cell-cell fusion, primary screen, HeLa-JRFL effector, CEM21 target cells, luciferase; inhibition, % at 12.3 µM; 360,000 tested, 1.1% active; AID 651610, 2012;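 active means mean replicate inhibition score of at least 50 and every replicate individually at or above 50; inconclusive means only one of the two criteria met; inactive means mean below 50 and not all replicates reaching 50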;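 further: 0% = plate neutral controls and 100% = maraviroc near 300 nM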
The depositor's hits bear a star; ! = a repeat was not active; [ ] = another dose, or the depositor's remark. In the library only some 2.5% were active in any assay of this set; here they are far more common.

What do the screens show for `CCC(=O)Nc1cc(SCCO)cc([N+](=O)[O-])c1`?
FXN GAA850 act: 0.7; Env fusion inh: -13.2

Results for N#C[C@H]1[C@@H](c2ccc(C#Cc3ccc(F)cc3)cc2)[C@H](CO)N1C(=O)C1CCCC1 ?
EWS-Fli block: 28.4; F508del corr: 6.1; PAX8 inh HTS: 86.9*; Env fusion inh: 17.3[16.7 µM]

How did S=C1NCCc2ccc(Cl)cc2C1c1ccccc1Cl (centres undefined) do in these assays?
FXN GAA850 act: 1.0; Env fusion inh: -68.5

Results for CCC1(O)C(=O)OCc2c1cc1n(c2=O)Cc2cc3cc(O)ccc3nc2-1 (centres undefined) ?
FXN GAA850 act: -15.0; EWS-Fli block: 55.7*; F508del corr: -0.7

Results for Cc1ccc(-c2nc(CSCC(=O)N3CCOCC3)c(C)o2)cc1 ?
FXN GAA850 act: 0.6; Env fusion inh: 27.8

How did C[C@H](NC(=O)c1ncn2c1c(=O)[nH]c1ccc(Br)cc12)c1ccccc1 do in these assays?
FXN GAA850 act: -0.1; EWS-Fli block: 7.6; F508del corr: -1.1; PAX8 inh HTS: -2.4; Env fusion inh: 57.0*

What do the screens show for `NC(=O)c1cc([N+](=O)[O-])ccc1NCc1ccc(N)cc1`?
FXN GAA850 act: -12.8; EWS-Fli block: 73.9*; F508del corr: 1.1; PAX8 inh HTS: 35.2; Env fusion inh: 70.7*

How did CC(=O)N1CCN(c2ccc(NC(=O)c3ccc(Br)o3)cc2Cl)CC1 do in these assays?
FXN GAA850 act: 1.7; EWS-Fli block: -60.7; F508del corr: -1.4; PAX8 inh HTS: -13.7; Env fusion inh: -17.9

Results for C[C@H](CO)N1C[C@H](C)[C@@H](CN(C)C(=O)C2CC2)Oc2cc(-c3cccnc3)ccc2S1(=O)=O ?
EWS-Fli block: -3.9; F508del corr: 1.8; Env fusion inh: 23.2[16.7 µM]

Results for O=C(C[C@@H]1CC[C@@H](NC(=O)c2ccncc2)[C@H](CO)O1)NCCc1ccncc1 ?
EWS-Fli block: -0.5; F508del corr: 3.1; PAX8 inh HTS: -2.1; Env fusion inh: 62.4*[16.7 µM]

What do the screens show for `COc1ccc(-n2cc(-c3ccc(C)cc3)[n+]3c2SCC3)cc1`?
FXN GAA850 act: -2.8; PAX8 inh HTS: 79.4*; Env fusion inh: 117.6*

What do the screens show for `Cc1ccc(S(=O)(=O)N(C)C[C@H]2OCCCC[C@H](C)Oc3ccc(N(C)C)cc3C(=O)N([C@H](C)CO)C[C@H]2C)cc1`?
EWS-Fli block: -9.7; F508del corr: 0.0; PAX8 inh HTS: 20.3; Env fusion inh: -24.0[16.7 µM]

Results for COc1cccc(C(=O)Nc2ccc3[nH]c(=O)[nH]c3c2)c1OC ?
FXN GAA850 act: 1.2; EWS-Fli block: 10.5; F508del corr: -0.7; PAX8 inh HTS: -5.5; Env fusion inh: 60.1*

What do the screens show for `CC(C)(C)NC(=O)C(c1ccccc1)N(C(=O)C1CSC(=O)C1)c1ccccc1` (centres undefined)?
FXN GAA850 act: 2.7; Env fusion inh: 64.7*

How did COCCCNc1nnc(Cc2ccc(Cl)cc2)c(=O)[nH]1 do in these assays?
FXN GAA850 act: -3.5; EWS-Fli block: 58.4*; F508del corr: 10.5*; PAX8 inh HTS: 16.3; Env fusion inh: -128.8

What do the screens show for `COc1cccc(S(=O)(=O)N2CC[C@@H]3[C@@H](CO)Nc4ccc(-c5ccc(C#N)cc5)cc4[C@@H]32)c1`?
EWS-Fli block: 16.3; F508del corr: 3.4; PAX8 inh HTS: 11.9

What do the screens show for `CN1C(=O)c2cc(NC(=O)c3ccc(F)cc3)ccc2OC[C@@H]2O[C@@H](CC(=O)NC3CCC3)CC[C@H]21`?
EWS-Fli block: -13.8; F508del corr: 0.0; PAX8 inh HTS: -3.4; Env fusion inh: -23.9[16.7 µM]

Results for O=C(Nc1ccc(N2CCN(C(=O)c3ccccc3)CC2)cc1)c1ccc([N+](=O)[O-])o1 ?
FXN GAA850 act: 6.1; EWS-Fli block: 65.8*; F508del corr: -16.1; PAX8 inh HTS: 100.1*; Env fusion inh: inactive

How did COc1cccc(S(=O)(=O)N2C[C@@H]3N[C@H](C2)C3c2ccc(-c3ccccc3F)cc2)c1 (some centres undefined) do in these assays?
EWS-Fli block: 9.2; F508del corr: 10.0*!; PAX8 inh HTS: 12.0

How did C/C=C/c1ccccc1[C@H]1[C@@H](CO)N(C(=O)Nc2ccccc2)[C@H]1C#N do in these assays?
EWS-Fli block: 15.0; F508del corr: -0.9; PAX8 inh HTS: -1.7

How did COC(=O)c1ccc(CC2(C)C(=O)Nc3ccc(-c4cccc(C(F)(F)F)c4)cc32)o1 (centres undefined) do in these assays?
FXN GAA850 act: 7.4; EWS-Fli block: 4.8; F508del corr: 0.7; PAX8 inh HTS: 17.6; Env fusion inh: 64.8*

What do the screens show for `COc1ccc(C(=O)/C(C#N)=N/Nc2ccccc2[N+](=O)[O-])cc1`?
FXN GAA850 act: -6.0; EWS-Fli block: 45.1; PAX8 inh HTS: 26.8; Env fusion inh: 27.6

Results for O=C(C[C@@H]1C[C@@H]2c3cc(NC(=O)C4CCOCC4)ccc3O[C@@H]2[C@H](CO)O1)NCc1ccccc1F ?
EWS-Fli block: 2.3; F508del corr: -2.3; PAX8 inh HTS: -3.6; Env fusion inh: 71.4*[16.7 µM]

Results for C[C@@H]1CCCCO[C@H](CN(C)Cc2ccc(C(F)(F)F)cc2)[C@@H](C)CN([C@@H](C)CO)C(=O)c2cc(NS(=O)(=O)c3cccs3)ccc2O1 ?
EWS-Fli block: 9.6; F508del corr: -0.9; PAX8 inh HTS: 89.2*; Env fusion inh: 15.2[16.7 µM]

What do the screens show for `COc1ccc(NC(=O)Nc2ccc3c(c2)CC(=O)N([C@@H](C)CO)C[C@H](C)[C@@H](CN(C)C(=O)Nc2ccc4c(c2)OCO4)O3)cc1`?
EWS-Fli block: -5.1; F508del corr: -0.5; PAX8 inh HTS: -13.7; Env fusion inh: -5.3[16.7 µM]

Results for Cc1ccc(C(=O)Nc2cc3ccccc3oc2=O)cc1 ?
FXN GAA850 act: -11.7; EWS-Fli block: 79.1*; PAX8 inh HTS: 40.3; Env fusion inh: 40.9

Results for COc1ccc(NC(=O)Nc2ccc3c(c2)C(=O)N([C@@H](C)CO)C[C@H](C)[C@@H](CN(C)Cc2ccc(Cl)c(Cl)c2)OCCCC[C@@H](C)O3)cc1 ?
EWS-Fli block: 2.8; F508del corr: 3.7; PAX8 inh HTS: 34.4; Env fusion inh: 13.7[16.7 µM]

Results for COc1cccc(C#Cc2cnc3c(c2)C(=O)N([C@@H](C)CO)C[C@H](C)[C@@H](CN(C)C(=O)C2CC2)O3)c1 ?
EWS-Fli block: 5.6; F508del corr: 0.5; Env fusion inh: 9.4[16.7 µM]
